In the library only some 6.9% were active in any assay of this set; here they are far more common.
Vif-A3F inh: blocks the Vif interaction with APOBEC3F; Potency, µM (series often up to 46.1 µM), without a hit: top-dose activity, negative = active; HeLa A3F-eYFP + Vif (tagged APOBEC3F with the HIV-1 protein that degrades it), YFP fluorescence increase; AID 602313; actives 0.2% (n = 390,000); further: potency means the concentration at half of the fitted maximal effect; % of control where 0% means no effect; nearly all actives have a fitted effect of over 65% in size
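HeLa cells stably expressing Vif plus C-terminally eYFP-tagged A3F were seeded, incubated overnight at 37 deg C, dosed with compound, incubated overnight again at 37 deg C. Yellow fluorescence (Ex 488/Em 500-530) reported blocked Vif-mediated A3F-eYFP degradation.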
MCF10A rereplic: induces DNA re-replication in MCF 10a normal breast cells. MCF 10A DNA re-replication, Hoechst nuclear intensity, 48 h. actives 2.9% (n = 350,000). Potency, µM (highest dose often 46.1 µM), inactives show top-dose activity, positive = re-replication, hits mostly activators. AID 624296; further: potency means the concentration at half of the fitted maximal effect; % of control where 0% means no effect; nearly all actives have a fitted effect of over 50% in size
Vif-APOBEC3G blk: Vif-A3G binding inhibition; actives 0.076% (n = 410,000); Q9HC16; Potency, µM (series often up to 46.1 µM), without a hit: top-dose activity, negative = active, hits mostly inhibitors; HeLa A3G-eYFP + Vif (tagged APOBEC3G with the HIV-1 protein that degrades it), YFP fluorescence, overnight; further: potency means the concentration at half of the fitted maximal effect; on the % scale 0 is the no-effect control and ±100 the full control effect; nearly all actives have a fitted effect of over 60% in size
Target sequence (Q9HC16 whole entry, looked up): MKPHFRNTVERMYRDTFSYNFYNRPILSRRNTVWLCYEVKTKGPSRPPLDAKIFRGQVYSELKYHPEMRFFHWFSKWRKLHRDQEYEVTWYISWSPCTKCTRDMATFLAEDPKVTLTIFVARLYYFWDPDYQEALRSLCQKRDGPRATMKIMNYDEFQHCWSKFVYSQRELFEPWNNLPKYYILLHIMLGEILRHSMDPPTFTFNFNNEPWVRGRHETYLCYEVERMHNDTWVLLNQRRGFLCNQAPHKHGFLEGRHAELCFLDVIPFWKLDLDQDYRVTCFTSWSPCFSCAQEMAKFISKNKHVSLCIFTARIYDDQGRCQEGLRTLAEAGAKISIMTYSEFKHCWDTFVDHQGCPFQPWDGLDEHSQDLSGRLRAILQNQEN
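HeLa cells stably expressing Vif and C-terminally eYFP-tagged A3G, seeded overnight at 37 deg C, then exposed to compound by pintool overnight at 37 deg C. Rise in yellow fluorescence (Ex 488/Em 500-530, Acumen) marks blocked Vif-driven A3G degradation.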
Giardia kill: Giardia lamblia killing | Giardia lamblia trophozoite viability | activity change, % at 7.66 µM, hits read low | actives 0.15% (n = 340,000) | AID 540267; in the data active means activity change below about -80%; inconclusive means between about -30% and that limit;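 further: parasites exposed to compound for two days anaerobically before the ATP read; on the % scale 0 is the no-effect control and ±100 the full control effect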
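Giardia lamblia trophozoites (100 cells/well) were incubated with compounds for 48 h at 37 deg C under anaerobic conditions. Viability was read as ATP content by one-step luminescence after 15-30 min at room temperature.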
SW480 rereplic: induces DNA re-replication in SW480 colon adenocarcinoma cells; SW480 DNA re-replication, Hoechst DNA content imaging, 48 h; Potency, µM (titrated, usually from 46.1 µM), for inactives: top-dose re-replication activation, usual class: activators; actives 1.8% (n = 340,000); AID 624297; further: potency means the concentration at half of the fitted maximal effect; % of control where 0% means no effect; nearly all actives have a fitted effect of over 55% in size
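DNA re-replication was detected as more nuclei of elevated Hoechst intensity after 48 hr exposure to compound (23 nL pinned per well of 250 cells).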
IL1B secr inh: inflammasome signaling inhibition, IL-1 beta readout; AID 743279; activity change, % at 57.5 µM; THP-1 LPS/ATP IL-1B secretion, AlphaLISA, 16 h; active compounds read low; actives 4.7% (n = 360,000); in the data active means activity change below about -50%; inconclusive means mostly about -30% to -49%; further: on the % scale 0 is the no-effect control and ±100 the full control effect
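THP-1 cells pretreated 1 hr with compounds (up to 57.5 uM final), then stimulated with LPS (250 ng/mL final) plus ATP (1.25 mM final); secreted IL-1B measured by AlphaLISA after 16 hr, decreased signal indicating inhibition.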
* = called active by the depositor; ? = inconclusive; . = no result given; ! = not confirmed by another sample; [ ] = another dose, or the depositor's remark. Unless noted, the call rests on the fitted dose curve; in most records, active means well fitted curve in the direction sought with a large enough effect; inconclusive means small, poorly fitted or top-dose-only effect, or another doubt; inactive means no such curve, though single readings can be large; an effect the other way counts as inactive or inconclusive.

SMILES	Vif-A3F inh	MCF10A rereplic	Vif-APOBEC3G blk	Giardia kill	SW480 rereplic	IL1B secr inh
O=C(c1ccc(Br)cc1)N(Cc1ccco1)c1ccccn1	0%	.	-4%	.	.	.
Cc1nn2c(C)c(C(=O)NC(C)(C)C)cnc2c1-c1ccc(F)cc1	-3%	.	0%	.	.	.
Cc1occc1C(=O)N/N=C/c1ccc(-c2ccccc2)cc1	14%	14%	2%	11	18%	?
COC(=O)c1nnn(CC(=O)Nc2cc(F)ccc2F)c1C(=O)OC	1%	.	0%	.	.	.
COc1cc(NC(=O)c2cc(-c3ccccc3Cl)on2)cc(OC)c1OC	3%	21µM*	?	2	?	-81*
COc1ccccc1N1CCN(C2CCN(S(=O)(=O)c3ccc(C)cc3)CC2)CC1	-13%	3%	0%	-2	-20%	-6
O=C1N[C@@H](Cc2c[nH]c3ccccc23)COC(=O)[C@H](Cc2ccc(F)cc2)C/C=C\C[C@H]1CC(=O)N(CCO)Cc1ccccc1	8%	32%	-11%	-9	20%	-21
O=C(Cc1nc2ccccc2[nH]1)c1ccc(Cl)cc1	-22%	?	-6%	-3	-1%	-99*
COc1cccc(C(=O)NC2CCCc3c2cnn3-c2cc(C)cc(C)c2)c1 (configuration not stated)	-3%	?	4%	17	22%	-58*
CC(=O)c1ccc(NC(=O)c2sc(-n3nc(C)c(Cc4ccccc4)c3C)nc2C)cc1	-1%	.	-3%	.	.	.
Cc1ccc(C)c(N2CCN(S(=O)(=O)c3ccc(-c4cnc(C5CC5)o4)cc3)CC2)c1	-19%	.	?	.	.	.
Cc1nc(SCC(=O)NCc2ccco2)[nH]c(=O)c1C	2%	23µM*	-14%	7	?	39
Cc1cc2c(cc1C)CSC(c1ccccc1O)SC2	8%	?	-21%	5	?	-15
COC(=O)[C@@]12C[C@@H](CC(=O)NCc3ccccc3)C(=O)N(Cc3ccco3)C1=CCC(C)(C)C2	.	.	.	.	.	-16
COC(=O)c1ccc2[nH]c3cccc(/C(=C/c4ccccc4)c4ccccc4)c3c2c1	-5%	12µM*	-5%	-21	1%	-58*
O=C(O)CSc1cc(NS(=O)(=O)c2cccc([N+](=O)[O-])c2)c2ccccc2c1O	?	2.1µM*	?	-81*	21µM*	-86*
CC(C)Cc1nn2cc(-c3cccc(Br)c3)nc2s1	-5%	.	0%	.	.	.
COc1cccc2c1C(=O)c1c(O)c3c(c(O)c1C2=O)CC(O)(C(C)=O)CC3OC1CC(N(C)C)C(O)C(C)O1 (configuration not stated)	-3%	-1%	1%	-18	?	-101*
COc1ccc(CCNC(=O)/C=C/c2ccc(S(=O)(=O)N3CCOCC3)cc2)cc1	-7%	8%	-1%	4	4.1µM*	-8
Cc1cc(Nc2cccc([N+](=O)[O-])c2)n2c(nc3ccccc32)c1C#N	-1%	6.3µM*	3%	7	?	-67*
c1coc(-c2ccnc(-c3ccncc3)n2)c1	-19%	-5%	-8%	0	-8%	-25
CNC(=O)CN1C(=O)c2cccc3cccc1c23	-1%	-1%	0%	-14	-3%	30
C=CCn1c(C)cc(C(=O)CSc2nnc(NCc3ccccc3)s2)c1C	-27%	3.7µM*	?	-17	?	-5
COc1ccc(CCNC(=O)c2ccc3c(c2)CCN3S(=O)(=O)c2ccccc2)cc1	5%	.	1%	.	.	.
CCOc1ccccc1NC(=O)CCSc1nc2n[nH]c(C)c2c(=N)n1-c1ccccc1Cl	-15%	13µM*	?	21	?	45
SMILES	Vif-A3F inh	MCF10A rereplic	Vif-APOBEC3G blk	Giardia kill	SW480 rereplic	IL1B secr inh
CN1CCN(Cc2cccc(Oc3ccc(Cl)cc3)c2)CC1	-13%	-2%	0%	8	1%	?
CCCCOc1ccc(/C=C(\C#N)C(=O)NC2CC2)cc1	-2%	7%	-8%	-16	-2%	-17
CCn1c(N2CCN(S(=O)(=O)c3ccc(OC)cc3)CC2)nc2ccccc21	19%	-2%	-4%	6	6%	-66*
COc1ccc(NS(=O)(=O)c2ccc(NS(=O)(=O)c3ccc(SC)cc3)cc2)c(OC)c1	-23%	?	-1%	-11	17%	10
O=C(COc1ccc(C(=O)c2ccccc2)cc1)NCC1CCCCC1	3%	18µM*	-18%	13	0%	-15
CC1(C(=O)NCCCNc2ncc(C(F)(F)F)cc2Cl)C=CCN1C(=O)c1ccccc1 (configuration not stated)	-6%	?	-3%	12	-6%	-77*
O=C(NC(=S)Nc1cccc(Cl)c1N1CCCCC1)c1ccco1	-16%	?	-12%	-10	18µM*	18
COc1cc(-c2nc3cnccn3c2NC(C)(C)CC(C)(C)C)ccc1O	-2%	2%	4%	-23	-3%	0
O=C(/C=N/NC(=O)c1ccc(Cl)cc1Cl)c1ccccc1	-2%	7%	-4%	-9	?	-77*
O=C(O)CCC(=O)Nc1cccc2cccnc12	-17%	-8%	0%	0	0%	13
CC(=O)N1CCc2cc(CNC(=O)Nc3ccc(Br)c(C)c3)ccc21	1%	.	2%	.	.	.
CNc1ncnc(Sc2nc(N)nc3nc[nH]c23)c1[N+](=O)[O-]	11%	?	-20%	6	2.9µM*	-59*
Cc1cccc(C)c1Nc1c(-c2ccccc2Cl)nc2cnccn12	-2%	.	-16%	.	.	.
CCOC(=O)Cc1csc(Nc2ccc(Cl)cc2)n1	-6%	-2%	2%	-12	6%	18
CCOC(=O)c1sc2nc(C3CC3)cc(-c3ccc(F)cc3)c2c1N	-1%	?	-7%	10	18µM*	-4
COc1ccc(CCN2CCC(Nc3nc4ccccc4n3Cc3ccc(F)cc3)CC2)cc1	7%	4.6µM*	-11%	-25	3.7µM*!	-67*
CC(C)C[C@H](NC(=O)c1nc[nH]c1C(=O)N1CCNCC1)C(=O)OCc1ccccc1	2%	-2%	0%	4	-8%	-6
CC(C)c1ccc(NS(=O)(=O)c2ccc3nc(-c4ccccc4)[nH]c3c2)cc1	-1%	.	-9%	.	.	.
FC(F)(F)c1cc(-c2ccco2)nc(NCCc2ccccc2)n1	?	18µM*	-5%	17	?	0
O=S(=O)(c1ccccc1)c1nc(-c2ccccc2Cl)oc1NCCCN1CCOCC1	0%	?	-4%	3	?	-67*

Compound activity from PubChem BioAssay.
